ALDH1A1 block = qHTS Assay for Inhibitors of Aldehyde Dehydrogenase 1 (ALDH1A1); Purified ALDH1A1, NADH fluorescence, propionaldehyde substrate; Potency, µM (titrated, usually from 75.3 µM), for the others: at the top dose activity, negative = inhibition, hits mostly inhibitors; actives 7.3% (n = 220,000); AID 1030, 2008; active = well fitted inhibition curve with a large enough effect, not every such curve was filed as active; inconclusive = small, poorly fitted or top-dose-only effect, or another doubt; inactive = no such curve, though single readings can be large or run the other way;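 also: plate controls were no enzyme wells and a reference inhibitor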
PLK1 PBD inh = qHTS for Inhibitors of PLK1-PDB (polo-like kinase 1 - polo-box domain): Primary Screen; Serine/threonine-protein kinase PLK1 (Homo sapiens), P53350; Plk1 PBD binding of FITC phosphopeptide, fluorescence polarization; Potency, µM, without a hit: max response, negative = inhibition, most hits filed as inhibitors; actives 2.8% (n = 360,000); also: series mostly up to about 57 µM; nearly all actives have a fitted effect of over 65% in size
Sfp PPTase inh = qHTS Assay for Inhibitors of Bacillus subtilis Sfp phosphopantetheinyl transferase (PPTase). Potency, µM, for the others: largest response in the series, negative = inhibition, most hits filed as inhibitors. AID 1490, 2009. Biochemical Sfp PPTase activity, qHTS. actives 3.5% (n = 310,000). 4'-phosphopantetheinyl transferase ffp (Bacillus subtilis), Q9F4F7;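 also: the enzyme is Sfp with the accession as filed and its product quenches rhodamine fluorescence; 0% = enzyme reaction without inhibitor and -100% = no enzyme wells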
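Buffer: 50 mM Hepes-Na pH 7.6, 10 mM MgCl2, 0.01% Nonidet P-40, 0.01% BSA. Enzyme 15 nM, pre-exposed to compound 15 min; substrates then added and fluorescence change tracked over 30 min.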
VP16 counter = VP16 counterscreen qHTS for inhibitors of ROR gamma transcriptional activity | Drosophila S2 Gal4-VP16 UAS-luciferase, luminescence, 20 h | Potency, µM (doses to about 53.6 µM), without a hit: top-dose activity, negative = inhibition, actives largely listed as inhibitors | actives 3.5% (n = 310,000) | AID 2546, 2010;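 also: Gal4-VP16 expression switched on by copper sulfate through the metallothionein promoter; nearly all actives have a fitted effect of over 50% in size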
RORg inh = qHTS for inhibitors of ROR gamma transcriptional activity | Potency, µM (doses to about 53.6 µM), for inactives: at the highest dose activity change, negative = inhibition, most hits filed as inhibitors | Nuclear receptor ROR-gamma (Mus musculus), P51450 | Drosophila S2 Gal4-RORgamma UAS-luciferase reporter, 20 h | actives 5.4% (n = 310,000) | AID 2551, 2010; also: nearly all actives have a fitted effect of over 60% in size
Target sequence (P51450 whole entry, looked up, the tested form may be a part): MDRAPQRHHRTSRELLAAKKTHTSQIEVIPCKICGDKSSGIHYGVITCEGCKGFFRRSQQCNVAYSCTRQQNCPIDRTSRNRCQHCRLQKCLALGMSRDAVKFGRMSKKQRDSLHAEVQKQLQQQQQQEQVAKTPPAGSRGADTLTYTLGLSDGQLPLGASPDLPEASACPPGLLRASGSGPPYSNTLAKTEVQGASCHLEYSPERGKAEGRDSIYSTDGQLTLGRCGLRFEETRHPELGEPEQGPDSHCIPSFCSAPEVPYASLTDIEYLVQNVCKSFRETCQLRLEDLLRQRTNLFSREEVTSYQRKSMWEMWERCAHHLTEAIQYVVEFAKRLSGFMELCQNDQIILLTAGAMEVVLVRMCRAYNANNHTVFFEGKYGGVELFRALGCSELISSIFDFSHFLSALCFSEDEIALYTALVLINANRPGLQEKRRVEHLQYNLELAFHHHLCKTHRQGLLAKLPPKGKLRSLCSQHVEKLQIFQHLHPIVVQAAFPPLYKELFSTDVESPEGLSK
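Luciferase reporter read in Schneider cells carrying Gal4-RORγ (mouse) and UAS-Photinus luciferase; cells given compound 1 h before 700 uM copper sulfate induction, then incubated 20 h at ambient temperature.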
Starred values were filed as active, the others as inactive; ? = inconclusive; . = no result given; ! = not active in a repeat; [ ] = another dose, or the depositor's remark. Shown are actives, neighbours in structure and some others; about 12% of the full set was active somewhere. Unless noted, calls follow the shape of the dose curve; as a rule, active = well fitted curve in the direction sought with a large enough effect; inconclusive = small, poorly fitted or top-dose-only effect, or another doubt; inactive = no such curve, though single readings can be large; an effect the other way counts as inactive or inconclusive. Unless noted, % is scaled to controls: 0 for no effect and ±100 for the full control effect; potency is read from the fitted curve at half-maximal effect.

SMILES	ALDH1A1 block	PLK1 PBD inh	Sfp PPTase inh	VP16 counter	RORg inh
O=C1CC(c2ccco2)CC(O)=C1C=Nc1cc(Cl)cc(Cl)c1 (centres undefined)	?	-13%	40µM*	3%	3%
C[C@@H]1CC=C[C@H]2[C@H]1C(=O)N(Cc1ccccc1)[C@H]2c1ccc2ccccc2c1Br	.	24µM*	-13%	?	?
CSc1ccccc1NC(=O)CN(C)CC(=O)Nc1cc(C)ccc1C	-17%	-13%	-7%	-20%	?
CCc1nc(SCC(=O)c2ccc3c(c2)OCCO3)c2ccccc2n1	?	-18%	50µM*	?	-15%
NS(=O)(=O)c1ccc(NC(=S)NC(=O)c2ccco2)cc1	?	-19%	45µM*!	21%	24%
Cc1nc2nc(-c3ccccc3)cn2nc1C	?	-8%	11%	?	10µM*
O=C(c1[nH]c(C(F)(F)F)nc1-c1ccccc1)N1CCN(c2ncccc2C(F)(F)F)CC1	.	-7%	.	.	.
CO/N=C(/C(=O)N[C@H]1C(=O)N2C(C(=O)O)=C(COC(C)=O)CSC12)c1csc(N)n1 (some centres undefined)	?	.	-32%	-1%	-14%
Cc1ccc(S(=O)(=O)Nc2ccc(NC(=O)c3ccc(F)cc3)cc2)cc1	-7%	-11%	11%	-9%	10%
CC(=O)Nc1ccc(S[C@@H](CCN2CC[C@H](C(C)(C)C)CCC2=O)c2ccccc2)cc1	.	8.4µM*	.	.	.
CON(C)C(=O)CC1(CN(Cc2ccccc2)C(=O)OC(C)(C)C)CCCCC1	.	8%	.	.	.
CC(C)c1ccc(OCc2ccc(C(=O)N(C)C)o2)cc1	.	-4%	-7%	?	6%
COc1cccc(NC(=S)N2CCC(NC(=O)c3ccco3)CC2)c1	.	-5%	6%	0%	-24%
CN1CC=C2C(C#N)=C(N)C(C#N)(C#N)[C@H](c3cccc(Cl)c3)C2C1 (some centres undefined)	?	?	1%	-3%	-4%
CCOC(=O)CSc1nc(C)c(CC)c(C)c1C(N)=O	12%	-6%	13%	4%[10 µM]	31%
O=C(Nc1nncs1)C(Sc1ccccc1)c1ccccc1 (centres undefined)	-4%	?	10%	-24%	11µM*
CSc1ccccc1NC(=S)N/N=C/c1cccn1Cc1ccc(F)cc1	?	0%	37%	?	?
CCCCCCSC1=C(C#N)C(=O)NC2(CCCCC2)S1	-1%	27µM*	19%	?	?
O=c1c2c(nc3c(-c4ccc(Cl)cc4)c[nH]n13)CCCC2	2%	-29%	-15%	6.3µM*	2.2µM*
COc1ccc(NC(=O)Nc2nc(C)cc(C)n2)c(OC)c1	.	-2%	13%	-6%	-1%
COC(=O)c1ccc(NC(=O)CCS(=O)(=O)c2ccc(Br)cc2)cc1	-6%	-4%	10%	11µM*	8%
O=C(N/N=C/c1cc2c(cc1[N+](=O)[O-])OCO2)c1ccccn1	.	-6%	.	.	.
CCCOc1ccc(N2C(=O)CC(SCC(N)C(=O)OCC)C2=O)cc1 (centres undefined)	.	-5%	-16%	-6%	-8%
Cc1ccc(NC(=S)N2CCN(S(=O)(=O)c3ccccc3)CC2)cc1	.	2%	22%	6%	?
COc1cc(/C=C/c2ccccc2)cc(OC)c1	.	-1%	.	.	.
SMILES	ALDH1A1 block	PLK1 PBD inh	Sfp PPTase inh	VP16 counter	RORg inh
NC(=O)c1ccc(-c2ncc(-c3ccccc3)o2)cc1	?	-14%	13%	11µM*	1.8µM*
C=CCOn1c(=O)c(-c2ccc(OC)cc2)[n+]([O-])c2ccccc21	0%	12µM*	-3%	3%	-2%
CCCCNC(=S)NNC(=O)c1ccc(Br)o1	7%	-5%	15%	-25%	0.79µM*
O=C(c1c[nH]c2ccccc12)N1CCOCC1	0%	-2%	-11%	4%	-10%
CCOc1cc(-c2sc(Nc3ccccc3)n[n+]2C)ccc1OC	.	-10%	-1%	?	-27%
Cc1cc(C=O)c(C)n1-c1ccc2c(c1)OCO2	1.4µM*	-5%	4%	-7%	-6%
CCOC(=O)c1c(C)cc2c(CO)n[nH]c(=O)c2c1C	.	-2%	.	.	.
Nc1c(C(=O)NCc2ccco2)sc2nc(N3CCOCC3)c3c(c12)CCCC3	?	?	13µM*	-1%	-12%
CCOc1cccc(OCCNC2CCCC2)c1	-19%	-20%	-21%	-17%	-6%
O=C(CCNS(=O)(=O)c1ccccc1)NNC(=O)c1csc(N2CCOCC2)n1	.	-1%	.	.	.
c1coc(CNc2nc(-c3ccncc3)cs2)c1	1%	-4%	17%	2%	?
Cc1nn(C)c(C)c1S(=O)(=O)N1CCC(C(=O)NC2CCCc3ccccc32)CC1 (centres undefined)	8%	27µM*	10%	-4%	8%
O=C(/C(=C/O)N=Nc1ccccc1)c1ccco1	14µM*	-5%	-3%	-19%	17%
COc1ccccc1-n1cnnc1SCC(=O)c1cc(C)n(Cc2cccs2)c1C	1.3µM*	0%	-15%	-4%	21%
CC1NS(=O)(=O)c2cc([N+](=O)[O-])ccc21 (centres undefined)	.	2%	.	.	.
CCCS(=O)(=O)NC(=O)C1(C)CCN(C(=O)c2nc(C)oc2C)C1 (centres undefined)	.	5%	.	.	.
Cc1ccc(/C=C2/SC(=S)N(CCCC(=O)Nc3ccc(O)cc3)C2=O)cc1	?	-2%	-9%	?	0.4µM*
Cc1ccc(C)c(S(=O)(=O)N2CCN(C(=O)CCC(=O)c3cc(C)sc3C)CC2)c1	.	0%	.	.	.
CCC(C)NS(=O)(=O)c1ccc(S(=O)(=O)N(CC(=O)Nc2ccccc2)Cc2ccco2)cc1 (centres undefined)	25µM*	-2%	11%	-19%	-19%
Cc1ccc2nc(N3CCN(c4cccc(C)c4C)CC3)c3nnnn3c2c1	-3%	-3%	-1%	13%	10%
Cc1ccc(C(=O)N/C(=C\c2cn(C)c3ccccc23)C(=O)NCCCN2CCOCC2)cc1	.	-18%	1%	-4%	2%
CCOC(=O)C1=C(N)OC2=C(C(=O)CC(C)(C)C2)C1c1ccc(CC)s1 (centres undefined)	6%	-12%	14%	?	20%
CC(C)(C)OC(=O)N1CCCC(C(=O)Nc2ccc(C(=O)NCc3ccccc3)cc2)C1 (centres undefined)	.	7%	.	.	.
Cc1cc(N)n(-c2ccc(Oc3ccccc3)c(S(=O)(=O)O)c2)n1	15%	?	?	2%	15%
CCCCc1ccc(NC(=O)C(C)CC)cc1 (centres undefined)	-2%	3%	-26%	4µM*	1.4µM*
O=C(N/N=C/c1ccc(Br)s1)c1ccco1	.	-2%	-1%	10µM*	6.3µM*
Cc1cc(/C=C2/NC(=O)N(Cc3ccccc3F)C2=O)c(C)n1-c1ccccn1	8.9µM*	-9%	-17%	12%	?
CC1(C)OC(=O)C2=C(C[C@@H](CCc3ccccc3)O[C@@H]2c2ccc(Cl)cc2)O1	.	-7%	.	.	.

Compound activity (PubChem)
